Out of some 330,000 compounds screened, about 1,300 (0.39%) were called active.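 How the source made its calls: active means inhibition of 50% or more; inactive means inhibition below 50%.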 Only a selection was taken, and actives are over-represented in it overall.
Assay: NALP3 inflammasome inhibitors in reconstituted yeast, primary screen, luminescence, uHTS (AID 2825);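 further: plate controls were induced DMSO wells for no effect and uninduced yeast grown without galactose for full effect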
Conditions: Yeast reconstituted NLRP3/ASC/caspase-1, beta-gal luminescence, 24 h; at 10 µM; hits give high values

Row | Structure (SMILES) | inhibition
1 | COc1ccc(NC(=O)COC(=O)c2ccncc2)c(OC)c1 | 18.3% (inactive)
2 | Cc1ccc(OCc2nc3ccccc3n2C)cc1 | 62.3% (active)
3 | COc1ccc(-c2oc(/N=C/N3CCCC3)c(C#N)c2-c2ccc(OC)cc2)cc1 | 15.6% (inactive)
4 | CCCn1c(=O)c(C(=O)Nc2cc(C)ccn2)c(O)c2ccccc21 | 18.1% (inactive)
5 | O=C(Oc1cccc(O)c1)C1CCCCC1 | 9.17% (inactive)
6 | CCc1ccc(-c2nnn(Cc3nc4ccccc4s3)n2)cc1 | 31.8% (inactive)
7 | COC(=O)c1ccc(S(=O)(=O)N(CCO)Cc2ccccc2)n1C | 4.79% (inactive)
8 | CS(=O)(=O)N(Cc1nc2sc3c(c2c(=O)[nH]1)CCCC3)C1CCCCC1 | 19.1% (inactive)
9 | COCCNc1cc(-c2ccccc2)nc2cc(-c3cccc(F)c3)nn12 | 32.2% (inactive)
10 | COC(=O)c1cc(S(=O)(=O)NC2CCN(Cc3ccccc3)CC2)cn1C | 11.4% (inactive)
11 | Cc1ccccc1C(=O)NC(=S)NC1CC1 | -9.47% (inactive)
12 | CC[C@@H](C)[C@H](NC(=O)CCc1c(C)c2cc3c4c(oc3c(C)c2oc1=O)CCCC4)C(=O)O | 17.7% (inactive)
13 | Cc1cccc(NC(=S)NC(=O)c2ccc(Br)o2)c1 | 57.6% (active)
14 | COCCCNC(=O)/C=C/c1ccc(OCc2c(F)cccc2Cl)cc1 | 50.9% (active)
15 | CC(C)n1c(CN2CCN(Cc3ccccc3)CC2)nc2ccccc21 | 18.2% (inactive)
16 | O=[N+]([O-])c1cccc(/C=N/Nc2ncc(Br)cn2)c1 | 68.1% (active)
17 | Cc1cccc(C(=O)OC(C)C(=O)NC2CCCc3ccccc32)c1O (centres undefined) | 11.6% (inactive)
18 | COC(=O)CN1C(=O)[C@H]2[C@@H](/C=C/c3ccccc3)N3C(=O)CN(CC4CC4)C(=O)[C@@]3(Cc3ccccc3)[C@H]2C1=O | 1.91% (inactive)
19 | Cc1ccc2[nH]c3c(=O)n(CC(=O)NCCc4ccc(Cl)cc4)ncc3c2c1 | 1.78% (inactive)
20 | CN1CCN(c2ccc(S(=O)(=O)N3CCOCC3)cc2NC(=O)CCc2ccccc2)CC1 | 12.1% (inactive)
21 | O=S(=O)(N1CCOCC1)N1CCN(c2ccccc2F)CC1 | 7.74% (inactive)
22 | Cc1ccc(CSc2nsc(C)c2C#N)cc1 | 63.5% (active)
23 | C=CCn1c(CNS(=O)(=O)c2ccc(Br)cc2)nnc1SC | 14.4% (inactive)
24 | O=C(Nc1cccc(-c2nc3ncccc3o2)c1)c1ccco1 | 18.2% (inactive)

Row | Structure (SMILES) | inhibition
25 | O=C(O)CC1=C(Nc2ccccc2)C(=O)N(c2ccccc2)C1c1ccc(Cl)cc1 (centres undefined) | 15% (inactive)
26 | Cc1ccc(-c2nn(C(C)(C)C)c3ncnc(N)c23)cc1 | 90.7% (active)
27 | CC1(C)CCSC(/C=C/c2ccccc2)=N1 | 85.7% (active)
28 | COc1cc(NC(=O)c2cc([N+](=O)[O-])ccc2Br)ccc1NC(=O)c1ccco1 | 20.7% (inactive)
29 | O=C1CC(c2ccccc2)CC(O)=C1C=NCCN1CCOCC1 (centres undefined) | 29.8% (inactive)
30 | Cc1sc2c(c1C)c(=O)n(-c1ccccc1)c1nncn21 | 2.84% (inactive)
31 | CC(CCc1ccc(O)cc1)NCc1ccc(Cl)cc1Cl (centres undefined) | 21.7% (inactive)
32 | CC(Sc1ncnc2c1cnn2-c1ccccc1)C(=O)Nc1ccc(N2CCOCC2)cc1 (centres undefined) | 8.39% (inactive)
33 | Cn1c2ccccc2c2c(C(=O)N3CCN(c4ccc(F)cc4)CC3)cn(C3CCCC3)c(=O)c21 | 15.6% (inactive)
34 | C#CCN1CC(C)/C(=N/O)CC1C (centres undefined) | 8.21% (inactive)
35 | COc1ccccc1C1C(C#N)=C(N)Oc2c1c(-c1ccccc1)nn2-c1ccccc1 (centres undefined) | 9.88% (inactive)
36 | CCN(CC)CCCSc1nc2ccccc2s1 | 15.5% (inactive)
37 | CCCCNC(=O)C1(O)c2ccccc2NC(=O)N1c1ccc(Cl)cc1 (centres undefined) | 3.8% (inactive)
38 | O=C1CSC(=S)N1c1ccc(O)cc1 | 81.7% (active)
39 | COc1cnn(-c2ccc([N+](=O)[O-])cc2)c(=O)c1Cl | -39.9% (inactive)
40 | COc1cc(N2C(=O)CC3(CCCC3)CC2=O)cc(OC)c1OC | 3.58% (inactive)
41 | COc1cccc(C(=O)Oc2cc(C)[nH]c(=O)c2[N+](=O)[O-])c1 | 16% (inactive)
42 | Cc1ccnc(-n2sc3ccccc3c2=O)n1 | 6.74% (inactive)
43 | O=[N+]([O-])c1c(NCCO)cc(Sc2nc3ccccc3s2)c2nonc12 | 55.2% (active)
44 | CC(C)Cc1cc(C(=O)Nc2cc(Br)ccc2O)no1 | 29.5% (inactive)
45 | Cc1ccc(CNC(=O)Cn2cnc(S(=O)(=O)N3CCCCC3)c2)o1 | 4.74% (inactive)
46 | CN(C(=O)c1ccccn1)c1nnc(-c2ccccn2)s1 | 9.46% (inactive)
47 | Oc1ccc(Br)cc1/C=N/Nc1ccccn1 | 51.7% (active)
48 | Cc1noc(C)c1CSCC(=O)Nc1nc2ccc(Oc3ccccc3)cc2s1 | 9.07% (inactive)

Row | Structure (SMILES) | inhibition
49 | CCOP(=O)(OCC)C(Nc1cccc(C)c1)c1ccc(F)cc1 (centres undefined) | 3.8% (inactive)
50 | COCCNC(=S)N1CCN(C)CC1 | 5.02% (inactive)
51 | CC(C)n1c(COc2ccccc2)nc2ccccc21 | 57.2% (active)
52 | CCn1nc(C(=O)NNS(=O)(=O)c2cc(/C=C/C(=O)O)cc(OC)c2OC)c2ccccc2c1=O | -0.224% (inactive)
53 | O=C(NCc1ccc2c(c1)OCO2)c1sccc1Br | 40.9% (inactive)
54 | CC(NCc1nc2ccccc2n1C)C12CC3CC(CC(C3)C1)C2 (centres undefined) | 30% (inactive)
55 | O=C(Oc1c(-c2ccco2)oc2ccccc2c1=O)c1cccnc1 | 54.3% (active)
56 | CCc1cccc(OC2OC(CO)C(O)C(O)C2NC(C)=O)c1 (centres undefined) | -4.24% (inactive)
57 | COc1cc(CNCc2ccc3c(c2)OCO3)c([N+](=O)[O-])cc1OC | 20.4% (inactive)
58 | N#Cc1nc(COc2ccc(Cl)cc2)oc1N1CCCC1 | 55.6% (active)
59 | Cc1cc(C(=O)OCC(=O)Nc2nccs2)c2ccccc2n1 | 10.4% (inactive)
60 | CC(Sc1ccccc1F)C(=O)Nc1cccc(S(=O)(=O)N2CCOCC2)c1 (centres undefined) | 6.56% (inactive)
61 | O=C1Nc2ccccc2/C1=C/c1ccnc2ccccc12 | 17.6% (inactive)
62 | Cc1nn(CCOc2ccccc2)c(=O)n1-c1ccccc1F | -0.993% (inactive)
63 | COCCNC(=O)CCCn1c(=O)c2ccccc2n(Cc2cccc([N+](=O)[O-])c2)c1=O | -0.805% (inactive)
64 | CC(=O)c1c(C)[nH]c(C(=O)COc2ccc3c(C)cc(=O)oc3c2)c1C | 17.5% (inactive)
65 | CN(c1ccccc1)S(=O)(=O)c1ccc2[nH]c(=O)[nH]c2c1 | 25.4% (inactive)
66 | CCN(CC)c1ccc(/C=N/NC(=O)c2cnccn2)c(O)c1 | 27.9% (inactive)
67 | Cc1cc(C)nc(N/N=C/c2c(CO)cnc(C)c2O)n1 | 15.2% (inactive)
68 | Cc1ccc2nsnc2c1S(=O)(=O)N1CCCC1C(=O)O (centres undefined) | 14.6% (inactive)
69 | O=C(Nc1ccc(Oc2ccccc2)cc1)c1ccco1 | 50.8% (active)
70 | CCOC(=O)C1CCN(Cc2c(C(=O)N3CCOCC3)nc3c(C)cccn23)CC1 | 9.59% (inactive)
71 | O=C(COC(=O)CCc1c[nH]c(=O)[nH]1)Nc1ccccc1Cl | -10.9% (inactive)
72 | COc1ccc2[nH]c(C(=O)Nc3ccccc3Cl)cc2c1 | -3.34% (inactive)

Row | Structure (SMILES) | inhibition
73 | Cc1cc(Cl)nc(NC(=O)Nc2cccc(Cl)c2)n1 | 25.9% (inactive)
74 | O=C(NCc1ccc2c(c1)OCO2)c1c(O)nc2sccn2c1=O | 56% (active)
75 | Cc1sc2ncnc(Sc3nc4ccccc4s3)c2c1C | 6.48% (inactive)
76 | COc1ccc(S(=O)(=O)N2CCOC23CCN(S(=O)(=O)c2ccc([N+](=O)[O-])cc2)CC3)cc1 | 23.5% (inactive)
77 | Cn1c(=NC(=O)c2ccco2)sc2cccc(F)c21 | 51% (active)
78 | CC1(C)Cc2c(sc3nc(SCC(=O)NCc4ccccc4)n(-c4ccccc4)c(=O)c23)CS1 | -8.33% (inactive)
79 | COc1ccc(CC(=O)Nc2sc(Cc3ccccc3)c(C)c2C(N)=O)cc1 | 25.1% (inactive)
80 | O=C(NC(=S)Nc1ncccn1)c1ccccc1Br | 6.12% (inactive)
81 | COc1ccc(S(=O)(=O)NCc2cccnc2)cc1NC(=O)c1ccc(C)cc1 | 9.95% (inactive)
82 | O=C(CC(O)(C(F)(F)F)C(F)(F)F)Nc1ccc(Cl)c(Cl)c1 | 78.6% (active)
83 | O=C(c1ccccc1)c1cc(-c2ccccn2)c(N2CCOCC2)s1 | -6.23% (inactive)
84 | CC1CCN(Cc2nc3c(c(=O)n(C)c(=O)n3C)n2CCc2ccccc2)CC1 | 21.2% (inactive)
85 | O=C(Nc1nnc(C2CC2)s1)c1ccccn1 | 7.63% (inactive)
86 | O=C1C=CN2CCCC2CC1 (centres undefined) | -5.59% (inactive)
87 | CC1CCN(S(=O)(=O)c2ccc3[nH]c(=O)ccc3c2)CC1 | 18.1% (inactive)
88 | COc1cc(N2C(=O)c3ccccc3C2=O)c(Cl)cc1C(=O)OCC(=O)N1CCOCC1 | -0.245% (inactive)
89 | O=C(CSc1ccc(-c2ccc(-n3cccn3)cc2)nn1)Nc1ccc([N+](=O)[O-])cc1 | 51.4% (active)
90 | Cc1snc(SCc2c(F)cccc2Cl)c1C#N | 18.9% (inactive)
91 | Cc1ccc(-c2nnc(Nc3ccc(C(=O)N(C)C)cc3)c3ccccc23)cc1S(N)(=O)=O | 15.1% (inactive)
92 | O=C(CSc1ccc(-c2ccccn2)nn1)Nc1ccccc1 | 25.6% (inactive)
93 | CC(C)c1ccc(N2CC(C(=O)Nc3nccs3)CC2=O)cc1 (centres undefined) | 9.7% (inactive)
94 | CCc1ccc(NC(=O)NC(C)c2ccc3c(c2)OCO3)cc1 (centres undefined) | 24.3% (inactive)
